Assay [1] is described as follows: yeast TOR pathway RPL19A-GFP modulators, primary screen, cell-based, S. cerevisiae, multiplex flow cytometry (AID 1862; in the data active = percent of DMSO control GFP below about 86%;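 note: lower values mimic rapamycin by blocking the RPL19A rise seen in DMSO cells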). As to conditions: S. cerevisiae RPL19A-GFP strain, flow cytometry fluorescence, 3 h; at 10 µM; stronger effect = lower value. On the technique in general: Flow cytometry measures light scatter and fluorescence of single cells or particles in a stream.
A short description of assay [2]: modulators of MEP2-GFP levels in yeast, primary screen, S. cerevisiae, multiplex flow cytometry (AID 1867).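 Note: median GFP channel fluorescence of barcode-gated MEP2-GFP cells measured by flow cytometry.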 As to conditions: S. cerevisiae MEP2-GFP strain, 3 h, at 10 µM, stronger effect = higher value, 100% means same as DMSO wells.
A short description of assay [3]: modulators of CIT2-GFP expression in yeast, primary screen, S. cerevisiae, GFP fusion, multiplex flow cytometry (AID 1870;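 active = percent response above a set limit, the screen-wide mean plus 3 SD, cut at about 130% in these data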;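 note: barcoded CIT2-GFP strain pooled with four other GFP strains with rapamycin as positive control; median GFP fluorescence per well over plate mean of DMSO wells so 100% = DMSO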). As to conditions: 3 h, at 10 µM, stronger effect = higher value.
The nature of assay [4]: modulators of LAP4-GFP expression in yeast, primary screen, S. cerevisiae, multiplex flow cytometry (AID 1873;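 active = GFP signal, as percent of the solvent control, above the screen mean plus 3 SD, about 149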). As to conditions: 3 h, at 10 µM, stronger effect = higher value.
The nature of assay [5]: modulators of AGP1-GFP expression in yeast TOR pathway, primary screen, cell-based, multiplex flow cytometry, S. cerevisiae (AID 1887;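 active = GFP signal above the screen-wide mean plus 3 SD, that is over about 124.5% of the solvent control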;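 note: AGP1-GFP fusion strain of S. cerevisiae within a five-strain barcoded multiplex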). As to conditions: 3 h, at 10 µM, stronger effect = higher value.
The nature of assay [6]: inhibitors of CD8+ T cell-vesicle binding, pilot screen, LFA-1/ICAM-1 modulator project, MLPCN validation set, flow cytometry (AID 2523;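 active = response below a set limit, under 55% cells CD8-positive and vesicle-bound, and CD8 cells' 90th-percentile brightness under 279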;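 for vesicle binding response: mean PE anti-B7-1 fluorescence of CD8+ cells relative to row control; 100% = QL9-loaded vesicles with DMSO vehicle in the same plate row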). As to conditions: 2C mouse CD8+ T cells, at 7 µM, stronger effect = lower value; double positive events: measured here: CD8+/vesicle+ event percentage.
The target of assay [7] is Integrin beta-1 (Homo sapiens) + Integrin alpha-4 (Homo sapiens) (UniProt P13612+P05556). As to the kind of experiment: inhibition of HUTS-21 binding to VLA-4, pilot screen, VLA-4 allosteric modulator project, U937 cells, HUTS-21 mAb, flow cytometry, validation set (AID 2674;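 active = inhibition above 50%, about 3 SD of the validation set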;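 note: antibody binding induced by the VLA-4 ligand LDV present at three times its Kd; 0% = LDV ligand with antibody and no compound and 100% = antibody without LDV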). As to conditions: HUTS-21 LIBS mAb binding, at 6.7 µM, stronger effect = higher value, binding induced by LDV ligand.
Sequence of Integrin beta-1 (Homo sapiens) + Integrin alpha-4 (Homo sapiens) (P05556 whole entry, looked up): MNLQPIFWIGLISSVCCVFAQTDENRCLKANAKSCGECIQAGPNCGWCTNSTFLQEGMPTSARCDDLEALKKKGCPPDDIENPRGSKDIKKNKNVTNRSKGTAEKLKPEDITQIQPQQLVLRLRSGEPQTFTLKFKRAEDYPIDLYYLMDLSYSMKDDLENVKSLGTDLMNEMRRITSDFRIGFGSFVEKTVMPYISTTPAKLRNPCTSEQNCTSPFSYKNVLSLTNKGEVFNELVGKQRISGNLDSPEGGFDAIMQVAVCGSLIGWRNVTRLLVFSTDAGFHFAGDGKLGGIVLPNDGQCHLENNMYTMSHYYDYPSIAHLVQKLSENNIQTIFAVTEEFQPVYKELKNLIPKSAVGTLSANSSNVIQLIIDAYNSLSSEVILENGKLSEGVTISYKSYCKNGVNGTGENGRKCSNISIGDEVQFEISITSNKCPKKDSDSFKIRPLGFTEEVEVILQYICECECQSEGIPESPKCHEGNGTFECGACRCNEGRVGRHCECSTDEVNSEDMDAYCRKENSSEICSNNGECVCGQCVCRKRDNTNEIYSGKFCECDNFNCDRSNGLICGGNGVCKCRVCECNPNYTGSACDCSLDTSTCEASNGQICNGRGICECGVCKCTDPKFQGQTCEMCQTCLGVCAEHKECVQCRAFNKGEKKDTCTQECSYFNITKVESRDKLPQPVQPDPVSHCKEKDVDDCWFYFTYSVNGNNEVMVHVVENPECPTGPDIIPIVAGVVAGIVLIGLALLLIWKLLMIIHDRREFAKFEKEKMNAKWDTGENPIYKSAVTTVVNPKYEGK
Sequence of Integrin beta-1 (Homo sapiens) + Integrin alpha-4 (Homo sapiens) (P13612 whole entry, looked up): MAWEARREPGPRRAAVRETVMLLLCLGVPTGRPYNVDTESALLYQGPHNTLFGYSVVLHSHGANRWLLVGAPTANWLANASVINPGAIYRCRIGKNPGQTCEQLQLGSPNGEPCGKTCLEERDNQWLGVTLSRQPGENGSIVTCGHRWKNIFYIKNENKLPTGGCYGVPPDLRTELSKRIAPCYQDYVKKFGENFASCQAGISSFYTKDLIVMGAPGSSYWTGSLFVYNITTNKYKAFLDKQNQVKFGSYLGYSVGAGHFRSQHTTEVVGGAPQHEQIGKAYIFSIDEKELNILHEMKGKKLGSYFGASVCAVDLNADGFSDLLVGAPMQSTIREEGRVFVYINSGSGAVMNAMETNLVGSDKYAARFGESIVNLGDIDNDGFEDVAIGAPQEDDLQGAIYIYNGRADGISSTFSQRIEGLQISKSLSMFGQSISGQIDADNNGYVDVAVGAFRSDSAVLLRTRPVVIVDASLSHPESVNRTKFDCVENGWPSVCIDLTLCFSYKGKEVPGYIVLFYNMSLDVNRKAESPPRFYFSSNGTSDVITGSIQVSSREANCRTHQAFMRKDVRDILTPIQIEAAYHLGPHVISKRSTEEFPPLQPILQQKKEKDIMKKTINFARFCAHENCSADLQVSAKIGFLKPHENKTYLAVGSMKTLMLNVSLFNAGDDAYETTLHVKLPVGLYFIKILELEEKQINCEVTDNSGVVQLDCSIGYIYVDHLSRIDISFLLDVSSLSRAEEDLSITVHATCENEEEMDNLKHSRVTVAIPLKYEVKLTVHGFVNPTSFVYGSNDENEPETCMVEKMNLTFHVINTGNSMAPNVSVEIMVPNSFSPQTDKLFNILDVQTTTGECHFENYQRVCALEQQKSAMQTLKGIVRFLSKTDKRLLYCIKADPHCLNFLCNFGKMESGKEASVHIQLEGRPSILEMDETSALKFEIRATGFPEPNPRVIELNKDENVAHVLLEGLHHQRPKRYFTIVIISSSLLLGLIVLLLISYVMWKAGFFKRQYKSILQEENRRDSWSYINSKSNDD

Assay [8] in a line: superoxide lowering in aged yeast cells, pilot screen, validation compound set (AID 2706;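 active = superoxide response below 65% of plate, a cut near 3 SD across the whole screen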;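 note: yeast exposed to compound for one week at 30 degrees C before staining; 100% = mean of all compound wells on the same plate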). As to conditions: S. cerevisiae aging, superoxide DHE fluorescence; at 10 µM; stronger effect = lower value.
For assay [9], the target named is Beta-adrenergic receptor kinase 1 (Homo sapiens) (UniProt P25098). The assay is described as follows: GRK2 binders displacing RNA aptamer, biochemical, validation, human GRK2, bead flow cytometry (AID 488806;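 active = aptamer binding inhibition above 30%, about 3 SD of noise from non-fluorescent compounds; inactive = inhibition at or below 30%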). As to conditions: bead-bound GRK2, FAM-aptamer displacement, at 10 µM, stronger effect = higher value.
Sequence of Beta-adrenergic receptor kinase 1 (Homo sapiens) (P25098 whole entry, looked up): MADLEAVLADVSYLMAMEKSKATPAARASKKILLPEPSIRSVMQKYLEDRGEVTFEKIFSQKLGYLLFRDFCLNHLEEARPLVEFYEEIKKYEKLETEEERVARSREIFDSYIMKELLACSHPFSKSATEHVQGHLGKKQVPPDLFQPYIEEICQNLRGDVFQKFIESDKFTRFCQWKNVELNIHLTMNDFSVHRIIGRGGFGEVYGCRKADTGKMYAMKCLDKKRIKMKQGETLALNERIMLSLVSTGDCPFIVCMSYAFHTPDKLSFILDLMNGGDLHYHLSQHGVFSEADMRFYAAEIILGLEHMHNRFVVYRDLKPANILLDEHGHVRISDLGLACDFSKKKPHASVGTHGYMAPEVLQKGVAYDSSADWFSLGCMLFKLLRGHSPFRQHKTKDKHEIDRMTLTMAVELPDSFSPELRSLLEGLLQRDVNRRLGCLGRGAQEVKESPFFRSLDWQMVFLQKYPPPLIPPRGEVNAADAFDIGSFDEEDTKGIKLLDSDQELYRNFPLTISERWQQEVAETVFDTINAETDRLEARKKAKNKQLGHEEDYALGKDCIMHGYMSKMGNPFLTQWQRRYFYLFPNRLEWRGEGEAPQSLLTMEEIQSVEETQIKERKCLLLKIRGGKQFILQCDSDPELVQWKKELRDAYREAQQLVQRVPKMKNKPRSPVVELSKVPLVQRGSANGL
Assay [10] addresses Beta-2 adrenergic receptor (Homo sapiens) (UniProt P07550). As to the kind of experiment: beta2AR agonists driving receptor internalization, pilot screen, cell-based, FAP fluorogen, flow cytometry, validation set (AID 504459;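 active = percent response above 42, roughly 3 SD of non-fluorescent test compounds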;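 note: agonist-driven loss of surface beta2AR via internalization measured by FAP dye flow cytometry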). As to conditions: Am2.2-beta2AR cells, FAP surface receptor flow cytometry; at 10 µM; stronger effect = higher value.
Assay [11] addresses AP-2 complex subunit beta (Homo sapiens) (UniProt P63010). The assay is described as follows: inhibitors of arrestin peptide binding to AP2, pilot screen, biochemical, validation set, GST-AP2 beads, flow cytometry (AID 504541;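 active = inhibition above 54%, about 3 SD of non-fluorescent compounds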;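 note: AP2 carries R879A mutation and is captured from E. coli lysate; bead-bound FITC arrestin peptide fluorescence measuring arrestin peptide binding to AP2; 0% = DMSO wells and 100% = excess unlabeled arrestin peptide control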). As to conditions: FITC arrestin peptide, at 10 µM, stronger effect = higher value, AP2 beta2 appendage fragment, R879A mutant.
The nature of assay [12]: yeast V-ATPase proton transport modulators, S. cerevisiae, pHLuorin, HTS validation (AID 504600; in the data active = response above about 15%;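 note: plate controls were DMSO for no effect and reference compound for full effect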). As to conditions: S. cerevisiae pHLuorin cytosolic pH, at 10 µM, stronger effect = higher value.
Assay [13] relates to anti-desmoglein-3 scFv antibody binding to human DSG3. As to the kind of experiment: inhibitors of anti-DSG3 scFv binding to DSG3, pilot screen, biochemical, validation compound set, bead-based, flow cytometry (AID 588368;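 active = binding below the plate cutoff, the plate median minus 3 SD, with a reading above zero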;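 note: signal is the median channel fluorescence of bead-bound GFP antibody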). As to conditions: Protein G beads, DSG3-Fc, scFv-GFP binding, at 10 µM, stronger effect = lower value.
Assay [14] can be described thus: inhibitors of fungal efflux pumps CDR1, CDR2, MDR1, pilot screen, validation compound set, multiplex, phenotypic (AID 588506;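 active = efflux inhibition above 0.42, the validation set average plus 4 SD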;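 note: Nile Red retained in cells so higher fluorescence means more efflux inhibition; 0 = negative control wells and 1 = enniatin B 25 µM full block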). As to conditions: S. cerevisiae pump-expressing triplex, Nile Red efflux flow cytometry; at 10 µM; stronger effect = higher value; the pumps come from Candida albicans.
For assay [15], the target named is ATP-binding cassette sub-family B member 6 (Homo sapiens) (UniProt Q9NP58). As to the kind of experiment: ABCB6 transporter inhibitors, pilot screen, K562-ABCB6 cells, flow cytometry, validation set (AID 588550;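 active = inhibition above the screen-wide mean plus 3 SD, about 51%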;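 note: 0% = DMSO wells and 100% = benzethonium chloride 70 µM positive control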). As to conditions: K562-ABCB6 porphyrin accumulation, 1 h, at 10 µM, stronger effect = higher value.
Sequence of ATP-binding cassette sub-family B member 6 (Homo sapiens) (Q9NP58 whole entry, looked up): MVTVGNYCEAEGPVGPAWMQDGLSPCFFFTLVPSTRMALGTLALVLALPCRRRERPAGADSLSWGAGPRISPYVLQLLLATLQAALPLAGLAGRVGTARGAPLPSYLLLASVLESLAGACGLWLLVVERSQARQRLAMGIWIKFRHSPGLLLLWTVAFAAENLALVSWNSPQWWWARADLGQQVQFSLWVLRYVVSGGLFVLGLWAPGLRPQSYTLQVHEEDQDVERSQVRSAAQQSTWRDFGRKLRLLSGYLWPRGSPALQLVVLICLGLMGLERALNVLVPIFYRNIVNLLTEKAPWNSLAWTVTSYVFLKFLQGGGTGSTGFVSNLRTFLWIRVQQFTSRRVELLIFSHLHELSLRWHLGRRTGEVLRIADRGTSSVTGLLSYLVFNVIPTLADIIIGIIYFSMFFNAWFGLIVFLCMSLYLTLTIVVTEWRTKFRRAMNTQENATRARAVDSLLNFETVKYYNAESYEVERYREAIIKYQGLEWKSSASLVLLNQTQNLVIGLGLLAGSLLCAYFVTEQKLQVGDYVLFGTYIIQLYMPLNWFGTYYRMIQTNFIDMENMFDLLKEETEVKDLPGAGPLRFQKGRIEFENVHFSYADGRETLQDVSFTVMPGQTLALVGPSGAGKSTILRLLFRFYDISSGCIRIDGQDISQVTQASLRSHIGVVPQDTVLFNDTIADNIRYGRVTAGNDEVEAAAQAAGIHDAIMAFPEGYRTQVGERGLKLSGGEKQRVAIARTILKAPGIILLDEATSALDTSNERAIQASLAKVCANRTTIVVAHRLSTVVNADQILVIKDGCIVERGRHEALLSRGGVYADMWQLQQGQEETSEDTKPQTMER
Assay [16] is described as follows: promoters of myeloid differentiation in arrested cells, primary screen, cell-based, GFP/MAC1 double positive, flow cytometry, validation set (AID 588685;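 active = differentiation response of at least 50%, scaled between solvent and reference control, from cells with both markers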;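 note: compound exposure lasts four days before antibody staining and flow analysis; 0% = DMSO wells and 100% = 5 µM fulvestrant positive control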). As to conditions: ER-HoxA9 marrow cells, stronger effect = higher value, normalized: vehicle 0, fulvestrant 100.

Results filed as inconclusive are left out. The source made the active and inactive calls.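 Rule for the calls, unless noted: active = GFP response, as percent of the DMSO control, above the screen-wide mean plus 3 SD, about 139; inconclusive = no response measured because the compound's own fluorescence interfered; inactive = the rest.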

Sequence of Beta-2 adrenergic receptor (Homo sapiens) (P07550 whole entry, looked up): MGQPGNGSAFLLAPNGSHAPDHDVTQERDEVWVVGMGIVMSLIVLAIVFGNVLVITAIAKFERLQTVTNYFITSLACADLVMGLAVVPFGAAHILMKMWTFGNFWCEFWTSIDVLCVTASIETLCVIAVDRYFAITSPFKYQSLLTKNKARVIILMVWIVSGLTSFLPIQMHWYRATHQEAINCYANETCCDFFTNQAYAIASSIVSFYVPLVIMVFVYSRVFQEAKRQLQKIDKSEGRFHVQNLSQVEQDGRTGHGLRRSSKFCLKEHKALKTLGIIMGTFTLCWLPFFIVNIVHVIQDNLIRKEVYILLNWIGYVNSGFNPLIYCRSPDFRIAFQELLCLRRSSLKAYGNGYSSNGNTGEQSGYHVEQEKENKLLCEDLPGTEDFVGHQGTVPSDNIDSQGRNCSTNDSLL
Sequence of AP-2 complex subunit beta (Homo sapiens) (P63010 whole entry, looked up, the tested form may be a part, one chain of several): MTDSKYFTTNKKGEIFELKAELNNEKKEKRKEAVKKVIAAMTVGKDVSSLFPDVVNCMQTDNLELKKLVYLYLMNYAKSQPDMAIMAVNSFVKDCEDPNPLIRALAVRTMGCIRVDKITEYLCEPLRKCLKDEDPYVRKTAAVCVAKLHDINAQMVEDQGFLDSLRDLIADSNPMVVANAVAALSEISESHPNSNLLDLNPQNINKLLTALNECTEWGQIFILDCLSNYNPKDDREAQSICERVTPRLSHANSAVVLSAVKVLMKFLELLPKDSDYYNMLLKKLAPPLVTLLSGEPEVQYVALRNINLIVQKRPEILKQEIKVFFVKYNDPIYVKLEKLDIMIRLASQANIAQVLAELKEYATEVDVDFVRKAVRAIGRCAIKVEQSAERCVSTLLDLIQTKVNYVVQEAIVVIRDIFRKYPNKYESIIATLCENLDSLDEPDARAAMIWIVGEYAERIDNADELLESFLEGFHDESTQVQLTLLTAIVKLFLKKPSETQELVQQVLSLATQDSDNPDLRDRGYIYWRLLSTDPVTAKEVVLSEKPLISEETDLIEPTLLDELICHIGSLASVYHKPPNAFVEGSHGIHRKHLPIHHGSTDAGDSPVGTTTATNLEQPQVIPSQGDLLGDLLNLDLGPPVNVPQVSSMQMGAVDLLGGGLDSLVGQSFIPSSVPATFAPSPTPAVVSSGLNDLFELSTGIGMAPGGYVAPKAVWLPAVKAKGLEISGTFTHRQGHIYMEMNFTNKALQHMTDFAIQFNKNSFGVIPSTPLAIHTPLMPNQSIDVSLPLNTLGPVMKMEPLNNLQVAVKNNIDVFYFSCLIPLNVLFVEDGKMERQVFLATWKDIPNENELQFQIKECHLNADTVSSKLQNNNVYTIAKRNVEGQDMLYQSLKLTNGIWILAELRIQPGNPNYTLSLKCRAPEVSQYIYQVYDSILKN

With `COc1ccc(OC(C)C(=O)Nc2ccc([N+](=O)[O-])cc2)cc1` (stereo not given), the percent of DMSO control GFP in [1] is 102% (inactive). Also, the GFP response vs DMSO was 107% (inactive) in assay [2] and 114% (inactive) in [4]. In addition, the percent response of DMSO control in [3] is 99.7% (inactive). In addition, the GFP response, % of DMSO in [5] was 97.5% (inactive). Also, in assay [6], the double positive events is 65.7%. In [6], the vesicle binding response was 249% (inactive). The figures for the inhibition in [7], in [11] and in assay [15] were 0.25% (inactive), -7.72% (inactive) and 5% (inactive), respectively. For the same compound, the superoxide response (% of plate) in assay [8] was 103% (inactive). Also, the aptamer binding inhibition in [9] was -3% (inactive). Also, the values for the response in assay [10] and in [12] were 1.65% (inactive) and 3.86% (inactive), respectively. Besides, in assay [13], the binding (% of control) was 103% (inactive). For the same compound, the efflux inhibition (fraction of control) in [14] was -0.21 (inactive). Moreover, the differentiation response in [16] was 13% (inactive).
Regarding `CCCCOC(=O)c1ccc(N)cc1`, in assay [1], the percent of DMSO control GFP is 101% (inactive). The results for the GFP response vs DMSO in assay [2] and in [4] were 104% (inactive) and 93.7% (inactive), respectively. In addition, the percent response of DMSO control in assay [3] was 110% (inactive). In addition, the GFP response, % of DMSO in [5] was 105% (inactive). In [6], the double positive events was determined as 59.9%. Besides, the vesicle binding response in [6] is 183% (inactive). The inhibition (commonly the relative decrease from the control value, in per cent) in [7] was -15.8% (inactive); in assay [11], 53.1% (inactive); in assay [15], -2% (inactive). Besides, the superoxide response (% of plate) in [8] is 91.1% (inactive). Moreover, in [9], the aptamer binding inhibition was -3% (inactive). Also, the response in [10] was -7.71% (inactive); in assay [12], -4.52% (inactive). In assay [13], the binding (% of control) is 99.4% (inactive). Also, the efflux inhibition (fraction of control) in assay [14] is -0.03 (inactive). Also, the differentiation response in assay [16] is -7.5% (inactive).
For the compound `NC(=O)[C@@H]1[C@@H]2C(=O)N(c3ccc(F)cc3)C(=O)[C@@H]2[C@H]2C=Cc3ccccc3N21`, the percent of DMSO control GFP in assay [1] was 104% (inactive). In addition, the GFP response vs DMSO in assay [2] was 105% (inactive); in assay [4] it was 100% (inactive). In addition, in assay [3], the percent response of DMSO control is 112% (inactive). Besides, the GFP response, % of DMSO in assay [5] was 102% (inactive). This compound also showed a double positive events in assay [6] of 63%. Moreover, the vesicle binding response in assay [6] was 126% (inactive). Moreover, the inhibition in assay [7] is -80.5% (inactive); in assay [11] it was -25.9% (inactive); in [15], -37% (inactive). In assay [8], the superoxide response (% of plate) was 103% (inactive). Further, the aptamer binding inhibition in assay [9] is 6% (inactive). The response in [10] was 4.67% (inactive); in assay [12] it was -0.45% (inactive). For the same compound, the binding (% of control) in assay [13] is 104% (inactive). Also, the efflux inhibition (fraction of control) in assay [14] is -0.12 (inactive). For the same compound, in assay [16], the differentiation response is 3.45% (inactive).
Regarding `CS(=O)(=O)c1cccc(C(=O)Oc2ccccc2)c1`, in assay [1], the percent of DMSO control GFP is 104% (inactive). The GFP response vs DMSO was 97.2% (inactive) in assay [2] and 82.8% (inactive) in assay [4]. Also, the percent response of DMSO control in assay [3] was 106% (inactive). Further, the GFP response, % of DMSO in [5] was 101% (inactive). In assay [6], this compound came in with a double positive events of 60.5%. Also, the vesicle binding response in assay [6] was 76.6% (inactive). The inhibition in assay [7] is 9.92% (inactive); in [11], -4.57% (inactive); in [15] it was 3% (inactive). Further, the superoxide response (% of plate) in [8] was 99% (inactive). Also, the aptamer binding inhibition in assay [9] was 3% (inactive). Also, the figures for the response in assay [10] and in assay [12] were -8.78% (inactive) and -0.27% (inactive), respectively. For the same compound, in assay [13], the binding (% of control) is 100% (inactive). In assay [14], the efflux inhibition (fraction of control) was -0.1 (inactive). In addition, in assay [16], the differentiation response is 10% (inactive).
Consider `Cc1ccccc1-c1nn(-c2ccc(F)cc2F)cc1CNCCN(C)C`, for which the percent of DMSO control GFP in [1] is 106% (inactive). For the same compound, the GFP response vs DMSO was 103% (inactive) in [2] and 98.6% (inactive) in assay [4]. Also, in [3], the percent response of DMSO control is 116% (inactive). Also, the GFP response, % of DMSO in [5] was 102% (inactive). The compound further registered a double positive events in [6] of 62%. In addition, the vesicle binding response in assay [6] was 51.7% (inactive). Besides, the inhibition is 13% (inactive) in [7], -6% (inactive) in [11] and -15% (inactive) in [15]. For the same compound, the superoxide response (% of plate) in assay [8] was 90.2% (inactive). Further, the aptamer binding inhibition in [9] is -11% (inactive). Further, the response in assay [10] is -7.22% (inactive); in [12] it was 3.34% (inactive). The binding (% of control) in [13] is 103% (inactive). Also, the efflux inhibition (fraction of control) in [14] was -0.07 (inactive). Besides, the differentiation response in assay [16] is -5.62% (inactive).

(Values after PubChem BioAssay.)
